Source: the supplement of paper PMC12494721
Where a name gives a salt, the structure may show the parent alone.

Tested on: Klebsiella aerogenes DSM 30053
Test: fold change of Histamine concentration vs plate DMSO controls (fold change (ratio)); higher = more amine produced, active = hit call of the paper (significant change in both replicates, either direction)
Conditions: incubation time: 27 h, anaerobic, 37 °C;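 for the amine columns active = adjusted P below 0.05 in both replicates with a change the same way and a mean fold change under 0.8 or over 1.25; inactive = the rest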
In short: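 Amines were quantified by LC–triple-quadrupole MS in dynamic MRM mode against external calibration curves, with drift correction within each batch. The samples were whole anaerobic mGAM cultures of four gut bacterial strains, grown for 27 h at 37 °C in 80 µL wells and extracted with cold acetonitrile/methanol with 0.1% formic acid, then centrifuged. Values are reported as fold change over DMSO controls on the same plate. The mean of 2 biological replicates is given.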

Fold change of Histamine concentration, inactive:
CCCCCCC[N+](CC)(CC)CCCCc1ccc(Cl)cc1 [Clofilium tosylate] (20 µM) 0.897
N=C(N)NCC1COC2(CCCCC2)O1 (centres undefined) [Guanadrel sulfate] (20 µM) 1.04
CCCC(CCC)C(=O)O[C@H]1C[C@H]2CC[C@@H](C1)[N+]2(C)C [Anisotropine Methylbromide] (20 µM) 0.986
COc1ccc2c(c1)c(CC(=O)OCC(=O)O)c(C)n2C(=O)c1ccc(Cl)cc1 [Acemetacin] (20 µM) 0.983
CN1CCCN=C1/C=C/c1cccc(O)c1 [Oxantel pamoate] (20 µM) 0.924
COc1c(O[C@@H]2O[C@H](CO)[C@@H](O)[C@H](O)[C@H]2O)cc2c(c1OC)-c1ccc(SC)c(=O)cc1[C@@H](NC(C)=O)CC2 [Thiocolchicoside] (20 µM) 1.1
Cc1c(Nc2ncccc2C(=O)O)cccc1C(F)(F)F [Flunixin meglumine] (20 µM) 0.909
C#C[C@]1(OC(C)=O)CC[C@H]2[C@@H]3CCC4=CC(=NO)CC[C@@H]4[C@H]3CC[C@@]21CC (mixture of isomers) [Norgestimate] (20 µM) 1.01
CC12CC3CC(C)(C1)CC(N)(C3)C2 [Memantine hydrochloride] (20 µM) 0.989
CC(CCc1ccccc1)NCC(O)c1ccc(O)c(C(N)=O)c1 (centres undefined) [Labetalol hydrochloride] (20 µM) 0.944
CCCCc1oc2ccc(NS(C)(=O)=O)cc2c1C(=O)c1ccc(OCCCN(CCCC)CCCC)cc1 [Dronedarone hydrochloride] (20 µM) 0.99
CCN1CCCC(OC(=O)C(c2ccccc2)c2ccccc2)C1 (centres undefined) [Piperidolate hydrochloride] (20 µM) 1.02
C[C@]1(Cn2ccnn2)[C@H](C(=O)O)N2C(=O)C[C@H]2S1(=O)=O [Tazobactam] (20 µM) 0.904
O=C(CCCN1CCN(c2ccccn2)CC1)c1ccc(F)cc1 [Azaperone] (20 µM) 1.01
CC(=O)Nc1c(I)c(NC(C)=O)c(I)c(C(=O)O)c1I [Diatrizoic acid dihydrate] (20 µM) 1.03
CN[C@@H]1[C@@H](O)[C@@H](O[C@@H]2[C@@H](O)[C@H](O[C@H]3OC(CN)=CC[C@H]3N)[C@@H](N)C[C@H]2N)OC[C@]1(C)O [Sisomicin sulfate] (20 µM) 0.971
CC(CN(C)C)C(C)(O)Cc1ccc(Cl)cc1 (centres undefined) [Clobutinol hydrochloride] (20 µM) 1.03
CC(=O)[C@H]1CC[C@H]2[C@@H]3C[C@H](C)C4=CC(=O)CC[C@]4(C)[C@H]3[C@@H](O)C[C@]12C [Medrysone] (20 µM) 1.02
CC(C(=O)O)c1ccc(-c2ccccc2)c(F)c1 (centres undefined) [Flurbiprofen] (20 µM) 1.07
CCOC(=O)/C=C(C)/C=C/C=C(C)/C=C/c1c(C)cc(OC)c(C)c1C [Etretinate] (20 µM) 1.09
c1ccc2c(CC3=NCCN3)cccc2c1 [Naphazoline hydrochloride] (20 µM) 1.01
CCCCC(=O)N(Cc1ccc(-c2ccccc2-c2nnn[nH]2)cc1)[C@H](C(=O)O)C(C)C [Valsartan] (20 µM) 0.913
COc1ccccc1O [Guaiacol] (20 µM) 0.966
OC[C@H]1O[C@@H](O[C@@H]2[C@@H](CO)OC(O)(CO)[C@H]2O)[C@H](O)[C@@H](O)[C@H]1O (mixture of isomers) [Lactulose] (50 µM) 1.01
CC(C)COC(=O)OCN1C(=O)CN(CCN2CC(=O)N(COC(=O)OCC(C)C)C(=O)C2)CC1=O [Sobuzoxane] (20 µM) 1
NS(=O)(=O)c1cc2c(cc1C(F)(F)F)NC(Cc1ccccc1)NS2(=O)=O (centres undefined) [Bendroflumethiazide] (20 µM) 0.915
CCOC(=O)[C@H](CCc1ccccc1)N[C@H]1CCc2ccccc2N(CC(=O)O)C1=O [Benazepril hydrochloride] (20 µM) 1
CC(=O)Oc1cc(C(C)C)c(OCCN(C)C)cc1C [Moxisylyte hydrochoride] (20 µM) 0.989
O=C1c2c(O)ccc(O)c2C(=O)c2c(NCCNCCO)ccc(NCCNCCO)c21 [Mitoxantrone dihydrochloride] (20 µM) 0.924
Nc1cccc2c1C(=O)N(C1CCC(=O)NC1=O)C2=O (centres undefined) [Pomalidomide] (20 µM) 1.13
CCCCOc1ccc(C(=O)CCN2CCCCC2)cc1 [Dyclonine hydrochloride] (20 µM) 1
OCC(O)CN1CCN(c2ccccc2)CC1 (centres undefined) [Dropropizine] (20 µM) 1.08
CN(C)CCC(c1ccc(Cl)cc1)c1ccccn1 (centres undefined) [Chlorpheniramine maleate] (20 µM) 0.983
CNCC(O)c1ccc(OC(=O)C(C)(C)C)c(OC(=O)C(C)(C)C)c1 (centres undefined) [Dipivefrin hydrochloride] (20 µM) 1.01
CC(=O)O[C@H]1C[C@@]2(C)[C@@H](C[C@@H](O)[C@H]3[C@@]4(C)CC[C@@H](O)[C@@H](C)[C@@H]4CC[C@@]32C)/C1=C(\CCC=C(C)C)C(=O)O [Fusidic acid sodium salt] (20 µM) 0.846
CCOc1ccccc1OCC1CNCCO1 (centres undefined) [Viloxazine hydrochloride] (20 µM) 0.986
OC[C@H]1O[C@@H](O[C@H]2[C@H](O)[C@@H](O)[C@H](O)O[C@@H]2CO)[C@H](O)[C@@H](O)[C@H]1O [Lactose] (50 µM) 1.01
CCC(=O)c1ccc(O)cc1 [Paroxypropione] (20 µM) 1.03
CCOc1ccc2ccccc2c1C(=O)N[C@@H]1C(=O)N2[C@@H]1SC(C)(C)[C@@H]2C(=O)O [Nafcillin sodium salt monohydrate] (20 µM) 0.899
